Screening results (PubChem BioAssay)
An excerpt weighted towards active compounds, which were near 12% of everything screened.
AmpC detergent: qHTS Inhibitors of AmpC Beta-Lactamase (assay with detergent) | hit rate 0.041% among 370,000 | AmpC hydrolysis of nitrocefin, absorbance 480 nm, 0.01% Triton | Potency, µM (top dose mostly 114 µM), without a hit: at the top dose activity change, negative = inhibition, usual class: inhibitors | AID 485294, 2010 | P00811;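 also: 0% = no-compound wells and -100% = no-enzyme wells; nearly all actives have a fitted effect of over 25% in size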
Target sequence (P00811 whole entry, looked up): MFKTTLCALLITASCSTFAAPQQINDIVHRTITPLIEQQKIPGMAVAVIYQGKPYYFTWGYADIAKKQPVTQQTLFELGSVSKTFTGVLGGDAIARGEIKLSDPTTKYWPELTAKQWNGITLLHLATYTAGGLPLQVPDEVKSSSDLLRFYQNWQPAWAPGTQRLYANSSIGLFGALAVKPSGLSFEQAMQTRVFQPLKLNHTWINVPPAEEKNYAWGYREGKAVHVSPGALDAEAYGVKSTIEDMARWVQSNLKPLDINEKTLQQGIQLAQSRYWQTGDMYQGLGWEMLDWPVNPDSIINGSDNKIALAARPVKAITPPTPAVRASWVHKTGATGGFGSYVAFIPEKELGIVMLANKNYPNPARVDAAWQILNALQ
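20 mM phosphate pH 7.0 + 0.01% (detergent screen) or 0.0001% Triton X-100; 5.3 nM AmpC reagent; cpd preinc 15 min RT; nitrocefin (800 uM stock) to start; A480 q20 s × 4 min; Activity was normalised to no-enzyme and no-compound control wells.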
Pf growth 48h: Primary qHTS for delayed death inhibitors of the malarial parasite plastid, 48 hour incubation | Potency, µM (titrated, usually from 28.7 µM), without a hit: top-dose activity change, negative = inhibition, actives largely listed as inhibitors | hit rate 5.9% among 310,000 | P. falciparum luciferase growth in erythrocytes, 48 h | AID 504832, 2011; also: % is scaled to controls: 0 for no effect and ±100 for the full control effect
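First compound was added to culture medium, then infected red cells at 0.1% parasitemia and 2% hematocrit (final). After incubation at 37 C under 5% CO2, luciferase detection reagent was dispensed and light output recorded.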
Sm TGR inh: qHTS Assay for the Inhibitors of Schistosoma Mansoni Peroxiredoxins. AID 485364, 2010. purified TGR, DTNB reduction, TNB absorbance 405 nm. Schistosoma mansoni thioredoxin glutathione reductase (TGR), Q962Y6. hit rate 3% among 360,000. Potency, µM (series often up to 114 µM), inactives show top-dose activity change, negative = inhibition, usual class: inhibitors; also: % is scaled to controls: 0 for no effect and ±100 for the full control effect; nearly all actives have a fitted effect of over 60% in size
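Kinetic colorimetric format: TGR-catalysed, NADPH-driven DTNB reduction monitored via TNB absorbance. Enzyme dispensed at 20 nM; compound exposure 15 min at room temperature before reaction start.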
Pf growth 96h: Primary qHTS for delayed death inhibitors of the malarial parasite plastid, 96 hour incubation; P. falciparum luciferase reporter growth, 96 h; Potency, µM (highest dose often 28.7 µM), for inactives: top-dose activity change, negative = inhibition, usual class: inhibitors; hit rate 6.9% among 320,000; also: % is scaled to controls: 0 for no effect and ±100 for the full control effect
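Infected RBCs, 2% Hct / 0.05% parasitemia final; luciferase-reporter P. falciparum; cpd 96 h, 37 C, 5% CO2; luciferase detection reagent; luminescence.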
AmpC inh no detg: qHTS Inhibitors of AmpC Beta-Lactamase (assay without detergent); AmpC nitrocefin hydrolysis, absorbance 480 nm, 0.0001% Triton; Potency, µM (highest dose often 57.1 µM), for the others: at the top dose activity change, negative = inhibition, hits mostly inhibitors; hit rate 0.52% among 330,000; AID 485341, 2010;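 also: plate controls were no compound for no effect and no enzyme for full effect; nearly all actives have a fitted effect of over 20% in size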
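20 mM phosphate pH 7.0 + 0.01% (detergent screen) or 0.0001% Triton X-100; 5.3 nM AmpC reagent; cpd preinc 15 min RT; nitrocefin (800 uM stock) to start; A480 q20 s × 4 min; Activity was normalised to no-enzyme and no-compound control wells.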
SARS PLP yeast: qHTS of Yeast-based Assay for SARS-CoV PLP | hit rate 0.19% among 330,000 | S. cerevisiae expressing SARS-CoV PLpro, growth rescue | Potency, µM (highest dose often 32.9 µM), for inactives: top-dose activity, positive = growth rescue, actives largely listed as activators; calls by dose curve; also: 0% is about no effect; nearly all actives have a fitted effect of over 55% in size
Starred values were filed as active, the others as inactive; ? = inconclusive; . = no result given; ! = not active in a repeat; [ ] = dose if it differs, or a comment. Unless noted, calls follow the shape of the dose curve; as a rule, active = well fitted curve in the direction sought with a large enough effect; inconclusive = small, poorly fitted or top-dose-only effect, or another doubt; inactive = no such curve, though single readings can be large; an effect the other way counts as inactive or inconclusive. Potency is read from the fitted curve at half-maximal effect.

SMILES	AmpC detergent	Pf growth 48h	Sm TGR inh	Pf growth 96h	AmpC inh no detg	SARS PLP yeast
Cc1cc(C)c(NC(=O)Cn2c(=O)n(Cc3ccco3)c(=O)c3ccc(C(=O)NC4CCCC4)cc32)c(C)c1	6%	.	2%	.	.	.
O=C(O)CCc1ccc(-c2cccs2)n1CC1CCCO1 (stereo not drawn)	-6%	3%	8.9µM*	-3%[5.75 µM]	-16%	-1%
COCCn1c(CCC(=O)Nc2ccc(C)c(Cl)c2)nc2cccnc21	21%	.	4%	.	.	.
CC(NC(=S)Nc1ccc([N+](=O)[O-])cc1)c1ccncc1 (stereo not drawn)	0%	?	45µM*	0%	-38%	-1%
Cc1ccc(NC(=O)COC(=O)c2oc3ccccc3c2C)cc1S(=O)(=O)N1CCOCC1	-11%	?	5%	?	0%	3%
COC(=O)c1cc(Cl)c(NC(=O)c2ccc(F)cc2)cc1OC	-10%	21%	2%	9.3µM*	-5%	2%
CCOC(=O)CCCCC(=O)c1[nH]c(=O)[nH]c1CN1CCOCC1	-10%	9%	-27%	?	-17%	-2%
CCC(=O)c1ccc(OCC(=O)Nc2cc(S(=O)(=O)N3CCCCC3)ccc2N2CCN(CC)CC2)cc1	-2%	?	-12%	9.3µM*	226%	-5%
Cc1ccc(C(=O)O/N=C2\CCSc3ccc(C)cc32)cc1	?	41%	-20%	51%	-36%	0%
CCc1nn(C(C)C(=O)Nc2cccc(C)c2C)c(=O)c2cc3occc3n12 (stereo not drawn)	-13%	9.3µM*	-7%	-11%	-20%	9%
COc1ccc(N(CC(=O)NC2CCCC2)S(=O)(=O)c2ccc(NC(C)=O)cc2)cc1	-5%	?	0%	0%	-7%	1%
CC(=O)NC(=S)Nc1ccc(NC(=S)NC(=O)c2cccs2)cc1	-3%	?	-26%	46%	10%	2%
CC(C)n1cc(/C=C(\C#N)S(=O)(=O)c2ccccc2)c2ccccc21	0%	?	-1%	0%	-3%	0%
COc1ccc(C(=O)Nc2nc3ccccc3[nH]2)cc1	?	-59%	-2%	-85%	-30%	-6%
CC1CCN(C(=O)CSc2nc(N)c3c4c(sc3n2)CN(C)CC4)CC1	?	2.3µM*	-10%	0.83µM*	33%	5%
CCCOc1ccc(C2=NC(c3ccc(F)cc3)=Nc3ccc(OC)cc3N2)cc1	4%	.	1%	.	.	.
CCOc1ccccc1N1C(=O)CC(Sc2n[nH]c(-c3ccccc3)n2)C1=O (stereo not drawn)	-4%	-20%	0.56µM*	-15%	-27%	-5%
NC(=O)CCCn1c(C(=O)c2ccc(Cl)cc2)c2ccc([N+](=O)[O-])cc2[n+]1[O-]	-14%	?	?	?	31%	2%
O=C(NCc1ccc(F)cc1)C(=O)NCC(c1cccs1)S(=O)(=O)c1cccs1 (stereo not drawn)	1%	.	25µM*	.	.	.
Cc1cc(C2CCCCC2)n(O)c(=O)c1	6%	0.74µM*	-4%	0.47µM*	1%	.
COc1ccc(-c2csc3nc(-c4cccnc4)nc(Cl)c23)cc1OC	-15%	12µM*	8%	6.6µM*	85%	-20%
c1ccc(OCCN2C3=NCCN3c3ccccc32)cc1	?	-17%	5%	?	4%	3%
Cc1ccc(S(=O)(=O)Nc2cccc3ncccc23)cc1	2%	?	-1%	?	-26%	-1%
Cc1cnc(NC(=O)C2CC(=O)N(c3cccc(Cl)c3)C2)s1 (stereo not drawn)	-6%	2%	-20%	3%	-18%	-1%
CCOC(=O)c1ccc(-n2c(CCC(=O)O)ccc2-c2ccc(F)cc2)cc1	-10%	3%	22µM*	57%	-20%	-2%
SMILES	AmpC detergent	Pf growth 48h	Sm TGR inh	Pf growth 96h	AmpC inh no detg	SARS PLP yeast
CN(C)C(=O)N(CCCN1CCOCC1)Cc1cccc2ccccc12	-6%	-10%	-10%	-6%	69%	-1%
CN1C[C@@H]2C(c3ccccc3)C3(c4ccccc4)CC2(C3)[C@H]1c1ccccc1 (stereo partly drawn)	4%	?	-19%	?	8%	2%
CCCCn1c(-c2cccnc2)nc2cc3[nH]c(=O)c(C(C)C)nc3cc21	?	?	-28%	10µM*	143%	17%
Cc1ccc2nc(NC(=O)CSc3nccn3Cc3ccc(F)cc3)sc2c1	21%	.	7%	.	.	.
CN(Cc1ccc2nonc2c1)Cc1nc(Cc2cccc(F)c2)no1	-4%	?	-3%	13µM*	11%	1%
CC1(C)Nc2ccccc2C(=O)N1c1ccccc1	?	-13%	0%	-22%	-10%	-2%
CCn1cc(CN2CCc3c([nH]c4ccccc34)C2c2cccc(OC)c2)c(C)n1 (stereo not drawn)	4%	12µM*	-36%	?	127%	0%
Cc1cc(C(=O)CN2C(=O)NC3(CCCCC3)C2=O)c(C)n1-c1ccc2c(c1)OCO2	-6%	?	-6%	13µM*	-13%	-21%
CCOC(=O)/C(=N/Nc1ccc(Cl)cc1)S(=O)(=O)c1ccc(Cl)cc1	-1%	27%	-18%	.	-19%	5%
O=C1C=C(c2ccc3c(c2)OCO3)C[C@@H](c2ccc3c(c2)OCO3)C1	-9%	41%	-3%	35%	-14%	3%
CCOC(=O)[C@@H]1[C@H]2COc3cc(OC)ccc3[C@@H]2N2C(=O)N(c3ccc(OC)cc3)C(=O)[C@@]12C	.	.	.	.	57%	-4%
CCSc1nnc(NC(=O)c2c(-c3ccccc3Cl)noc2C)s1	?	.	14%[11.4 µM]	5.9µM*	19%	-14%
S=C(NCCc1ccncc1)Nc1cccc2ccccc12	-2%	8%	14µM*	16%	-8%	-3%
CCOC(=O)N1CCN(C(=O)c2ccc3nc(-c4ccccc4)c(-c4ccccc4)nc3c2)CC1	-2%	?	-18%	2%	176%	-5%
CCOC(=O)C1=C(c2ccccc2)NC(N)=NC1c1ccc(OCc2ccc(Cl)cc2)c(OC)c1 (stereo not drawn)	8%	1.5µM*	4%	1.7µM*	-29%	-1%
Cc1cc(C)nc(SCc2nnc(SCc3ccc([N+](=O)[O-])cc3)n2Cc2ccco2)n1	?	?	-25%	0%	75%	-2%
